This note sets out measurements from PubChem BioAssay (NCI).

Among the test systems are NCI-H23 lung; NCI-H226 lung; NCI-H322M lung; HOP-62 NSCLC; NCI-H460 lung; HOP-92 NSCLC; NCI-H522 lung; A549/ATCC NSCLC; 786-0 renal; COLO 205 colon; DU-145 prostate; K-562 leukemia; MALME-3M melanoma; MDA-MB-231 breast; RXF 393 renal; SF-268 CNS; SF-295 CNS; SF-539 CNS; UACC-257 melanoma.
What all share (assay): NCI-60 one-dose screen, 48 h (100 = growth as untreated, 0 = no growth, -100 = all killed)
Details in all cases: 10 µM unless noted

Compounds without any hit were thinned out: in the full panel of roughly 83,000, 20% have a hit.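 Single-concentration screen, 48 h exposure, 96-well plates. Endpoint: percent growth. Below 10 = active.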 A number with no mark means an inactive call. Active and inactive are the calls of the source.

As for `OC1(c2ccccc2)c2ccccc2N(c2ccccc2)c2ccc(Cl)cc21` (configuration not stated), the growth in the assay with NCI-H23 lung was -49.4% (active); with NCI-H226 lung it was -80.7% (active); with NCI-H322M lung, -90.3% (active); in the assay on HOP-62 NSCLC, -91.7% (active); in the assay with NCI-H460 lung it was -48.4% (active); in the assay on HOP-92 NSCLC, -76.8% (active). The growth in the assay on NCI-H522 lung is -86.8% (active); with A549/ATCC NSCLC it was -12.5% (active); in the assay with 786-0 renal it was -94.6% (active); with COLO 205 colon, -85.7% (active); with DU-145 prostate, -90.6% (active); with K-562 leukemia, -11.4% (active). The growth with MALME-3M melanoma was -93.1% (active); in the assay with MDA-MB-231 breast it was -77% (active); in the assay on RXF 393 renal, -83% (active); in the assay with SF-268 CNS it was -72.4% (active); with SF-295 CNS, -57.6% (active); with SF-539 CNS, -82.6% (active). The growth in the assay on UACC-257 melanoma was -58.8% (active).

As to `COc1ccc(-c2cn(Cc3cc4ccccc4s3)nn2)cc1OCCN1CCCCC1`, the growth in the assay with NCI-H23 lung is 78.3%; in the assay on NCI-H226 lung, 95.6%; in the assay with NCI-H322M lung, 94.2%; with HOP-62 NSCLC it was 84%; in the assay on NCI-H460 lung it was 90%; in the assay on HOP-92 NSCLC, 50%. The growth in the assay with NCI-H522 lung is 91.7%; in the assay on A549/ATCC NSCLC, 80.2%; with 786-0 renal, 69.1%; with COLO 205 colon, 60.7%; with DU-145 prostate it was 85.7%; in the assay on K-562 leukemia, 16.3%. The growth in the assay with MALME-3M melanoma was 5.75% (active); with MDA-MB-231 breast, 45.9%; with RXF 393 renal, 44.2%; in the assay with SF-268 CNS it was 70.8%; in the assay on SF-295 CNS it was 70.6%; in the assay on SF-539 CNS, 79.7%. The growth in the assay on UACC-257 melanoma is 41.1%.

Take `Cc1cccc(NC(=O)Cn2cc(CN3CCN(c4ccnc5cc(Cl)ccc45)CC3)nn2)c1`: the growth is 89.4% in the assay on NCI-H23 lung; 75.5% with NCI-H226 lung; 93.1% with NCI-H322M lung; 80.1% with HOP-62 NSCLC; 94% with NCI-H460 lung; 56.3% in the assay with HOP-92 NSCLC. Moreover, the growth in the assay with NCI-H522 lung is 80.3%; with A549/ATCC NSCLC, 94.1%; in the assay with 786-0 renal, 101%; in the assay on COLO 205 colon it was 98.6%; in the assay with DU-145 prostate, 106%; in the assay on K-562 leukemia it was 71.6%. Further, the growth in the assay on MALME-3M melanoma is 92.5%; with MDA-MB-231 breast, 78.2%; in the assay on RXF 393 renal, 90.7%; in the assay with SF-268 CNS it was 81.8%; with SF-295 CNS, 93.7%; with SF-539 CNS, 93.4%. In the assay with UACC-257 melanoma, the growth is 105%.

Consider `O=C(Nc1ccccc1O)c1ccc(CNc2ccnc(C(F)(F)F)c2)cc1`, for which the growth with NCI-H23 lung is 39.1%; in the assay on NCI-H226 lung it was 68.9%; in the assay on NCI-H322M lung, 56.4%; in the assay with HOP-62 NSCLC, 60.3%; with NCI-H460 lung it was 38.8%; in the assay with HOP-92 NSCLC, 78.2%. The growth was 34.3% in the assay on NCI-H522 lung; 56.5% in the assay with A549/ATCC NSCLC; 45.4% with 786-0 renal; 112% in the assay on COLO 205 colon; 59% in the assay with DU-145 prostate; 18.2% in the assay with K-562 leukemia. Also, the growth with MALME-3M melanoma is 22%; in the assay on MDA-MB-231 breast, 62.9%; in the assay with RXF 393 renal, 80.6%; in the assay on SF-268 CNS it was 54.8%; with SF-295 CNS, 36%; in the assay with SF-539 CNS, 39.1%. In addition, the growth in the assay on UACC-257 melanoma is 46.4%.

Regarding `COc1ccc(-c2nc3ccc(C)cc3c3c2c(=O)n(C)c(=O)n3C)cc1OC`, the growth in the assay on NCI-H23 lung was 98.8%; in the assay on NCI-H226 lung, 108%; in the assay with NCI-H322M lung, 118%; in the assay with HOP-62 NSCLC, 112%; in the assay with NCI-H460 lung, 112%; in the assay on HOP-92 NSCLC, 99.2%. In addition, the growth was 107% in the assay with NCI-H522 lung; 89.9% in the assay with A549/ATCC NSCLC; 103% with 786-0 renal; 109% in the assay with COLO 205 colon; 108% with DU-145 prostate; 107% with K-562 leukemia. The growth in the assay with MALME-3M melanoma was 111%; in the assay on MDA-MB-231 breast it was 102%; in the assay with RXF 393 renal it was 99.2%; in the assay with SF-268 CNS, 100%; in the assay with SF-295 CNS, 91.3%; in the assay with SF-539 CNS it was 108%. For the same compound, the growth with UACC-257 melanoma was 114%.

Turning to `CC(=O)N1N=C(c2ccc(Nc3nc(Nc4ccc(F)cc4)nc(Nc4ccc(F)cc4)n3)cc2)CC1c1ccc(N(C)C)cc1` (configuration not stated), the growth in the assay with NCI-H23 lung was 52.2%; in the assay on NCI-H226 lung it was 74.6%; in the assay with NCI-H322M lung, 84%; in the assay with HOP-62 NSCLC, 54.5%; in the assay with NCI-H460 lung, 54.3%; in the assay with HOP-92 NSCLC, 35.3%. Besides, the growth was 46% with NCI-H522 lung; 39.3% with A549/ATCC NSCLC; 58.5% in the assay with 786-0 renal; 46.6% with COLO 205 colon; 78.2% with DU-145 prostate; 16.8% in the assay with K-562 leukemia. Moreover, the growth with MALME-3M melanoma is 42.1%; with MDA-MB-231 breast, 70%; in the assay with RXF 393 renal, 9.66% (active); with SF-268 CNS it was 74.4%; in the assay with SF-295 CNS, 18.2%; in the assay with SF-539 CNS it was 65.5%. In the assay with UACC-257 melanoma, the growth was 74.2%.

With `Oc1c(I)cc(I)cc1CN(Cc1ccccn1)Cc1ccccn1`, the growth with NCI-H23 lung is 25.6%; in the assay on NCI-H226 lung it was 21.7%; with NCI-H322M lung, 18.4%; with HOP-62 NSCLC it was 18.7%; in the assay with NCI-H460 lung it was 4.01% (active); with HOP-92 NSCLC, 24.4%. In addition, the growth in the assay on NCI-H522 lung was 11.5%; in the assay with A549/ATCC NSCLC it was 7.57% (active); in the assay on 786-0 renal, 18.2%; in the assay with COLO 205 colon it was 16%; in the assay with DU-145 prostate, 29%; with K-562 leukemia it was 14.2%. Further, the growth with MALME-3M melanoma is 17.1%; in the assay with MDA-MB-231 breast, 33.4%; in the assay with RXF 393 renal, 46.7%; with SF-268 CNS it was 19.7%; with SF-295 CNS, 23.5%; in the assay on SF-539 CNS, 4.05% (active). For the same compound, in the assay with UACC-257 melanoma, the growth was 1.45% (active).

`O=C(/C=C/C12c3ccccc3C(c3ccccc31)C1C(=O)NC(=O)C12)c1ccc(I)cc1` (configuration not stated): the growth with NCI-H23 lung is 59.3%; in the assay on NCI-H226 lung, 88.8%; in the assay with NCI-H322M lung, 65.1%; with HOP-62 NSCLC, 69.3%; with NCI-H460 lung it was 44.8%; with HOP-92 NSCLC, 63.7%. Moreover, the growth in the assay on NCI-H522 lung was 55%; with A549/ATCC NSCLC, 71.9%; in the assay on 786-0 renal, 64.6%; in the assay with COLO 205 colon, 78.8%; in the assay on DU-145 prostate it was 43.2%; with K-562 leukemia it was 24.8%. Also, the growth in the assay with MALME-3M melanoma was 86.1%; with MDA-MB-231 breast it was 64%; with RXF 393 renal, 46%; in the assay with SF-268 CNS, 49.8%; in the assay with SF-295 CNS it was 78.5%; in the assay on SF-539 CNS, 83.3%. In addition, in the assay on UACC-257 melanoma, the growth was 60.5%.
